Data on 14 molecules can be found in PubChem BioAssay (NCI).

SMILES strings stand for the structures. The panel holds about 83,000 compounds, 20% with a hit somewhere; the sample as a whole holds those more often.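 In brief: 96-well plates, 48 h treatment, single concentration, percent growth endpoint.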 Values without a mark were called inactive. Active and inactive are the calls of the source. The calls were made as follows: active = growth percent below 10; inactive = the rest.

Some test systems named below: SK-MEL-2 melanoma; EKVX NSCLC; SN12C renal; UO-31 renal; TK-10 renal; ACHN renal; CAKI-1 renal; A498 renal; CCRF-CEM leukemia; MOLT-4 leukemia.
Holding throughout (test): NCI-60 one-dose screen, 48 h (100 = growth as untreated, 0 = no growth, -100 = all killed)
Common to all, as to settings: 10 µM unless noted

On to `NC1=NN(c2ccccc2)C(=O)/C1=C/c1ccc(Cl)cc1`, for which the growth in the assay on SK-MEL-2 melanoma was 96.2%; in the assay with EKVX NSCLC it was 96%; with SN12C renal, 94.6%; in the assay with UO-31 renal it was 78.3%; with TK-10 renal it was 91.2%; with ACHN renal, 93.9%. Besides, the growth in the assay on CAKI-1 renal was 97%; in the assay with A498 renal, 99.7%; in the assay on CCRF-CEM leukemia, 101%; in the assay on MOLT-4 leukemia it was 102%.
As to `COc1cc2nc(Cl)nc(Nc3cccc(C(=O)/C=C/c4ccccc4)c3)c2cc1OC`, the growth with SK-MEL-2 melanoma was 86.8%; in the assay on EKVX NSCLC, 81.5%; with SN12C renal it was 59.5%; with UO-31 renal it was 50.8%; with TK-10 renal, 143%; in the assay on ACHN renal, 13.7%. Further, the growth is 48.4% with CAKI-1 renal, 90.6% in the assay with A498 renal, 28.9% in the assay with CCRF-CEM leukemia and 34.5% with MOLT-4 leukemia.
For the molecule `c1ccc(-c2nc(Nc3ccc(-c4nc5ccccc5[nH]4)cc3)nc(N3CCOCC3)n2)cc1`, the growth in the assay with SK-MEL-2 melanoma is -52.7% (active); in the assay with EKVX NSCLC, -66.9% (active); with SN12C renal, -62.8% (active); in the assay on UO-31 renal, -60.6% (active); with TK-10 renal it was -58.1% (active); in the assay with ACHN renal it was -58.9% (active). Also, the growth in the assay on CAKI-1 renal is -89.4% (active); in the assay with A498 renal, -83.4% (active); with CCRF-CEM leukemia, -15.7% (active); with MOLT-4 leukemia, -37.8% (active).
As for `Cc1ccc(N(CC(=O)Nc2ccc(S(=O)(=O)N3CCC(N4CCCC4)CC3)cc2)S(=O)(=O)c2ccc(Cl)cc2)cc1`, the growth with SK-MEL-2 melanoma was 91.9%; in the assay with EKVX NSCLC it was 70.1%; with SN12C renal, -35.7% (active); in the assay on UO-31 renal, 38.1%; in the assay on TK-10 renal, 112%; in the assay with ACHN renal, -38.4% (active). Also, the growth in the assay on CAKI-1 renal was 18.2%; with A498 renal, 65.6%; in the assay on CCRF-CEM leukemia, 3.02% (active); in the assay with MOLT-4 leukemia, 2.28% (active).
Take `COC(=O)[C@]12CC[C@@H](C(=O)/C=C/c3cccnc3)[C@@H]1[C@H]1CC[C@@H]3[C@@]4(C)C/C(=C/c5cccnc5)C(=O)C(C)(C)[C@@H]4CC[C@@]3(C)[C@]1(C)CC2`: the growth is -61.1% (active) in the assay with SK-MEL-2 melanoma; -76.3% (active) with EKVX NSCLC; -77.8% (active) in the assay on SN12C renal; -100% (active) in the assay on UO-31 renal; -60.5% (active) in the assay with TK-10 renal; -100% (active) in the assay on ACHN renal. Further, the growth in the assay on CAKI-1 renal is -78.7% (active); with A498 renal, -91.2% (active); with CCRF-CEM leukemia it was 0.953% (active); with MOLT-4 leukemia, -31.3% (active).
For `N#Cc1c(-c2ccc(O)cc2)c2c(N)nn(-c3ccccc3)c2[nH]c1=O`, the growth was 103% with SK-MEL-2 melanoma; 101% in the assay on EKVX NSCLC; 104% with SN12C renal; 71.8% in the assay with UO-31 renal; 137% in the assay on TK-10 renal; 100% in the assay with ACHN renal. The growth with CAKI-1 renal was 97.1%; in the assay with A498 renal, 108%; in the assay with CCRF-CEM leukemia, 110%; with MOLT-4 leukemia, 98.1%.
On to `Nc1ccccc1NC(=O)c1ccc(CN2CCC/C(=C\c3ccccn3)C2=O)cc1`, for which the growth with SK-MEL-2 melanoma is 27%; with EKVX NSCLC, 33.2%; with SN12C renal it was 48.2%; in the assay on UO-31 renal, 25.4%; in the assay on TK-10 renal, 14.2%; in the assay with ACHN renal, 20.6%. The growth is 17.7% in the assay on CAKI-1 renal, 7.96% (active) with A498 renal, 16.7% in the assay on CCRF-CEM leukemia and 7.84% (active) in the assay on MOLT-4 leukemia.
For `COc1cnc2c(c1)C(=O)c1c-2n(CCCNC2=NCCS2)c(=O)c2cc([N+](=O)[O-])ccc12`, the growth is 73.1% with SK-MEL-2 melanoma; 11.3% with EKVX NSCLC; 13.5% with SN12C renal; -71% (active) with UO-31 renal; -89.2% (active) with TK-10 renal; -77.8% (active) with ACHN renal. For the same molecule, the growth was 13.3% with CAKI-1 renal, -36% (active) with A498 renal, -10.9% (active) with CCRF-CEM leukemia and -11.3% (active) in the assay on MOLT-4 leukemia.
Turning to `CCCCC(=O)OC1CCCCC1C` (stereo not given), the growth was 111% with SK-MEL-2 melanoma; 104% in the assay with EKVX NSCLC; 94.1% in the assay with SN12C renal; 93.2% in the assay on UO-31 renal; 94.5% in the assay with TK-10 renal; 94.4% with ACHN renal. Further, the growth in the assay on CAKI-1 renal was 94.9%; in the assay with A498 renal, 93.2%; in the assay with CCRF-CEM leukemia, 94.3%; with MOLT-4 leukemia, 109%.
`Cc1ccnc2c(OCc3ccccc3)cccc12`: the growth with SK-MEL-2 melanoma was 105%; in the assay on EKVX NSCLC, 78.6%; in the assay with SN12C renal, 88.8%; with UO-31 renal, 64.3%; in the assay on TK-10 renal, 102%; in the assay with ACHN renal, 89.3%. For the same molecule, the growth with CAKI-1 renal was 86.1%; with A498 renal, 90.3%; in the assay with CCRF-CEM leukemia, 108%; with MOLT-4 leukemia it was 98%.
On to `Clc1ccc(Cn2cc(-c3nc4ccc(Br)nc4n3Cc3ccc(Cl)cc3)c3cccnc32)cc1`, for which the growth was 89.2% in the assay on SK-MEL-2 melanoma; 77.8% in the assay on EKVX NSCLC; 86.8% in the assay with SN12C renal; 51.7% in the assay with UO-31 renal; 112% in the assay with TK-10 renal; 75% in the assay on ACHN renal. In addition, the growth was 82% in the assay on CAKI-1 renal, 76.4% in the assay on A498 renal, 78.6% in the assay on CCRF-CEM leukemia and 59.3% with MOLT-4 leukemia.
With `O=C(O[C@@H]1Cc2c(O)cc(O)cc2O[C@@H]1c1cc(O)c(O)c(O)c1)c1cc(O)c2c(c1)OCO2`, the growth in the assay on SK-MEL-2 melanoma is 102%; in the assay on EKVX NSCLC, 102%; in the assay with SN12C renal, 98.6%; in the assay with UO-31 renal, 92.2%; in the assay with TK-10 renal, 88.4%; with ACHN renal, 112%. Further, the growth in the assay with CAKI-1 renal is 94.4%; in the assay on A498 renal, 117%; in the assay with CCRF-CEM leukemia, 93%; in the assay with MOLT-4 leukemia, 81.5%.
Consider `C=C(C)[C@@H]1CC[C@]2(CN)CC[C@]3(C)[C@H](CC[C@@H]4[C@@]5(C)CCC(=O)NC(C)(C)[C@@H]5CC[C@]43C)[C@@H]12`, for which the growth was 98.8% in the assay with SK-MEL-2 melanoma; 87.3% in the assay on EKVX NSCLC; 65.6% with SN12C renal; 58.9% in the assay on UO-31 renal; 114% with TK-10 renal; 69.1% with ACHN renal. Also, the growth with CAKI-1 renal was 59.9%; with A498 renal it was 96.2%; in the assay with CCRF-CEM leukemia, 20.9%; with MOLT-4 leukemia, 21.5%.
For `COC(=O)[C@]12CC[C@@H](C)[C@H](C)[C@@H]1C1=CC[C@@H]3[C@@]4(C)C[C@@H](O)OC[C@](C)(C=O)C4C(=O)C[C@@]3(C)[C@]1(C)CC2` (stereo not given in full), the growth in the assay with SK-MEL-2 melanoma is -22.4% (active); in the assay with EKVX NSCLC it was 21%; in the assay on SN12C renal it was 11.4%; in the assay on UO-31 renal, 7.68% (active); with TK-10 renal it was 9.25% (active); in the assay with ACHN renal it was 7.86% (active). Moreover, the growth in the assay on CAKI-1 renal was 7.25% (active); in the assay on A498 renal it was -0.985% (active); in the assay with CCRF-CEM leukemia it was -7.54% (active); in the assay on MOLT-4 leukemia it was -9.93% (active).
